# Assay outcomes (PubChem BioAssay)
# Most compounds without a hit are left out; they make up all but 10% or so of the library.
# PNC inhibitor: perinucleolar compartment assembly inhibition. AID 2417. PC3M PTB-GFP, PNC prevalence imaging, 16 h; hits give low values. actives 3.1% (n = 140,000). activity change (PNC), negative = inhibition, % at 10 µM;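 active means readout at or below -70, meaning at least 70% loss of cells showing the perinucleolar compartment, a nuclear body marking cancer cells; inconclusive means readout between -30 and a set limit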;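 further: plate controls were DMSO wells for no effect and camptothecin positive control wells for full effect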
#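 PC3M cells stably expressing PTB-GFP, 750–1000 cells/well, treated 16 h at 37 °C with compound (23 nl of library stock), in duplicate. After paraformaldehyde fixation and Hoechst stain, imaged at 20x; PNC prevalence scored by image analysis.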
# LMNA splice mod: LMNA splicing modulation | HeLa LMNA splicing GFP/RFP minigene ratio, 48 h | Potency, µM (series often up to 46.1 µM), for the others: at the top dose ratio change, negative = inhibition, hits mostly inhibitors | actives 0.01% (n = 200,000) | AID 1487; active means well fitted inhibition curve with a large enough effect in the signal ratio, with a control signal flat, not every such curve was filed as active; inconclusive means small, poorly fitted or top-dose-only effect, or effect the other way, or a change in a side signal; the % refers to the signal ratio; further: potency means the concentration at half of the fitted maximal effect
#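 Read-out is the ratio of GFP to DsRed2 object intensity, acquired by 488 nm laser-scanning cytometry on HeLa lamin A-EGFP minigene reporter cells. Compound incubation 48 hrs at 37 °C in Opti-MEM with 2% FBS; DMSO 0.5% final.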
# HPGD block: blocks human HPGD enzyme activity. P15428. purified HPGD, NADH fluorescence kinetic, PGE2 substrate. Potency, µM, for inactives: at the highest dose activity change, negative = inhibition, usual class: inhibitors. actives 4.3% (n = 150,000). AID 894; further: potency means the concentration at half of the fitted maximal effect
#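 20 nM HPGD preincubated 15 min at room temperature with compound in 50 mM Tris-HCl pH 8, 0.01% Tween 20. Started with 1 mM NAD+ and 30 uM prostaglandin E2; NADH fluorescence (360/450 nm) read 5 times over 30-s intervals, last minus first.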
# ALDH1A1 block: inhibitors of human aldehyde dehydrogenase 1A1; P00352; Potency, µM (top dose mostly 75.3 µM), for inactives: at the top dose activity, negative = inhibition, usual class: inhibitors; Purified ALDH1A1, NADH fluorescence, propionaldehyde substrate; actives 7.3% (n = 220,000);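 further: potency means the concentration at half of the fitted maximal effect; plate controls were no enzyme wells and a reference inhibitor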
# Target sequence (P00352 whole entry, looked up): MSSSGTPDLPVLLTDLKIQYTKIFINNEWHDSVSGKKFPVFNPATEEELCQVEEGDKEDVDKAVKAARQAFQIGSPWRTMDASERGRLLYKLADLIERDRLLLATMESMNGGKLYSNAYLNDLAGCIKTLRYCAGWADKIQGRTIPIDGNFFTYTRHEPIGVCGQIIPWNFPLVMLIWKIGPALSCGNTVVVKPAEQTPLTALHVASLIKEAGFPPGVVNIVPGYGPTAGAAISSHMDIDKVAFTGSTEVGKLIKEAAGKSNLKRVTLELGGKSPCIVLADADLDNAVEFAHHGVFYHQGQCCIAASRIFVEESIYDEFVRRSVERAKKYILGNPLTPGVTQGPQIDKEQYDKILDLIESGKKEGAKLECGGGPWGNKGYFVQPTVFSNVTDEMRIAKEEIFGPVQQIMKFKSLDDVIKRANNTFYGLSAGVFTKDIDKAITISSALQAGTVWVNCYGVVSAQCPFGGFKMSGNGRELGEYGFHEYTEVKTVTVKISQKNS
# Luc counter: Kinase-Glo luciferase inhibition (counter-screen). actives 0.28% (n = 200,000). Kinase-Glo luciferase, ATP luminescence, 8 min. Potency, µM (titrated, usually from 38.3 µM), for inactives: top-dose activity change, negative = inhibition, most hits filed as inhibitors. Q27757. AID 1379; active means well fitted inhibition curve with a large enough effect; inconclusive means small, poorly fitted or top-dose-only effect; further: potency means the concentration at half of the fitted maximal effect; nearly all actives have a fitted effect of over 60% in size
#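 Compound is pinned into ATP-containing buffer (10 uM ATP, imidazole pH 7.2, 7 mM MgCl2). Kinase-Glo luciferase reagent is then added. Light output is recorded following an 8-min room-temperature incubation.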
# * marks the source's active call; other numbers are inactive results; ? = inconclusive; . = no result given; [ ] = remark or other dose. Unless noted, the call rests on the fitted dose curve; in most records, active means well fitted inhibition curve with a large enough effect (not every such curve was filed as active); inconclusive means small, poorly fitted or top-dose-only effect, or another doubt; inactive means no such curve, though single readings can be large or run the other way. Unless noted, on the % scale 0 is the no-effect control and ±100 the full control effect.
SMILES,PNC inhibitor,LMNA splice mod,HPGD block,ALDH1A1 block,Luc counter
Cc1ccnc(NC(=S)NC(=O)c2cncc(Br)c2)c1,-100*,-15%,-8%,-4%,1%
COc1ccccc1C(=O)Nc1ccc(C(=O)OCc2cc(=O)n3ccsc3n2)cc1,.,-13%[46 µM],.,.,.
CCOc1ccc(CNC(=O)c2ccc3c(c2)sc2nc(-c4ccc(OC)cc4)cn23)cc1,.,17%[46 µM],.,.,.
Cc1ccc(S(=O)(=O)/N=C(/Nc2ccc3[nH]c(=O)[nH]c3c2)c2ccc(F)cc2)cc1,.,?,.,8.9µM*,0%
CCOC(=O)/C(C#N)=C1/C=CN(c2ccc(C)cc2)C=N1,29,4%,-22%,?,-4%
COc1ccccc1CN(Cc1ccco1)c1cnc(S(C)(=O)=O)nc1C(=O)Nc1cc(C)ccc1C,.,-9%[46 µM],.,.,.
COc1ccc(N=C2SCC(c3ccccc3)=NN2C)cc1,.,.,.,-3%,.
O=C(CSc1nnc(-c2ccccc2)c(-c2ccccc2)n1)N1CCOCC1,40,1%,-28%,6%,-1%
CCN(CC)CCCNC(=O)c1cc2c(Cl)nc3ccccc3c2s1,.,?,.,?,-1%
COC(=O)c1cc(CSc2nnc(-c3ccccc3)c(-c3ccccc3)n2)oc1C,5,?,?,16µM*,-1%
O=C(COc1cccc(Cl)c1)NNC(=S)Nc1ccccc1,-21,-3%,-17%,15%,3%
Cc1ccc(CCNC(=O)C2CC(=O)N(CCc3ccc(C)cc3)C2)cc1 (stereo not drawn),.,11%[46 µM],.,.,.
CN1CCN(c2ccccc2NC(=O)c2ccc(N3CCCCC3)c([N+](=O)[O-])c2)CC1,.,.,.,22µM*,-4%
O=C(CN1CCN(c2ccccn2)CC1)NC1CCCC1,22,-8%,-23%,25µM*,3%
Nc1ccc(N2CCCCC2)c2nonc12,.,9%[46 µM],.,7.9µM*,-7%
Cc1nc(SCC(=O)NCc2ccco2)c2c3c(sc2n1)CCCC3,?,6%,14µM*,10µM*,-2%
O=C(Nc1cccs1)NC1CCCC1,29,-2%,32µM*,7.1µM*,-11%
COc1ccc2c(c1)CCc1sc(NC(=O)c3ccc(C)cc3)nc1-2,-10,-2%,?,?,-1%
S=C(NN=C(C1CC1)C1CC1)Nc1ccccc1,22,-10%,-8%,25µM*,-1%
C=CC[C@@H]1C=C[C@@H](O/N=C2/C[C@@H](O)[C@@H](O)[C@@H]3[C@@H]4C(=O)N(CC)C(=O)[C@H]4CC[C@@H]23)[C@@H](CO)O1,.,.,.,14%[13.5 µM],.
O=C1C[C@@H](O)[C@@H](O)[C@@H]2[C@H]3C(=O)N(c4ccc(F)cc4F)C(=O)[C@@H]3CC[C@H]12,.,.,.,-3%[13.5 µM],.
O=C(N/N=C\c1ccc(Br)o1)C1COc2ccccc2O1 (stereo not drawn),.,-21%[46 µM],.,?,3%
CN(CCOc1ccc(-c2ccn(S(=O)(=O)c3c(Cl)cccc3Cl)n2)cc1)c1ccccn1,11,3%,-9%,1%,1%
Cc1ccc(NC(=O)C(=O)NCC(c2ccc3c(c2)OCO3)N2CCOCC2)c(C)c1 (stereo not drawn),.,17%[46 µM],.,.,.
O=C(NCC(=O)N(Cc1ccco1)C(C(=O)NC1CCCCC1)c1cccnc1)c1ccco1 (stereo not drawn),24,3%,-10%,10%,2%
SMILES,PNC inhibitor,LMNA splice mod,HPGD block,ALDH1A1 block,Luc counter
CC1=NN=C(c2ccccc2)C(c2c[nH]c3ccccc23)N1O (stereo not drawn),-114*,-2%,-5%,0%,-1%
COCCCn1c(SCc2ccccc2F)nc2c(sc3ccccc32)c1=O,.,-3%[46 µM],.,.,.
NS(=O)(=O)c1ccc(NC(=S)NCc2ccccc2)cc1,-97*,2%,20µM*,20µM*,3%
COc1ccc(CCNC(=O)CC2SC(=NCc3ccccc3)NC2=O)cc1 (stereo not drawn),.,.,.,32µM*,-2%
COc1cc(SC#N)ccc1N=Cc1c(C)[nH]n(-c2ccc(Cl)cc2)c1=O,23,8%,-20%,2.5µM*,-18%
COC(=O)c1cccc(Cn2c(Cl)c(/C=N/Nc3ccccc3C)sc2=O)c1,17,?,?,22µM*,-1%
C=CCOc1c2ccc(C(=O)NCc3ccc(OC)cc3)cc2nn1C,-109*,10%,?,?,6%
COc1cccc(/C=C2\SC(=S)N(N3CCOCC3)C2=O)c1OC,-8,5%,-9%,14µM*,1%
Cc1nc2nc(SCC(=O)NCCc3ccc(Cl)cc3)nn2c(C)c1Cc1c(F)cccc1Cl,.,1%[46 µM],.,.,.
Cc1ccc(SCc2[nH]nc3c2C(c2cccnc2)C(C#N)=C(N)O3)cc1 (stereo not drawn),19,1%,-24%,?,-2%
CC(=O)Nc1sc2c(c1C(c1ccncc1)N1CCOCC1)CCCC2 (stereo not drawn),.,?,.,25µM*,3%
